This passage reports outcome and AC50 results from PubChem BioAssay (EPA / NIEHS).

The source made the active and inactive calls. Rule for the calls: active = hit-call score of the fitted dose curve at least 0.9, where 1 is the maximum; inactive = score below 0.9.

Conditions in all cases: mRNA level, 48 h; actives raise or lower the signal
Read-out in assay [1]: Tumor necrosis factor receptor superfamily member 6 (Homo sapiens) (UniProt P25445)
In words: LTEA_HepaRG_FAS: Life Technologies and Expression Analysis (LTEA) Assay for Fas cell surface death receptor (FAS) using HepaRG (AID 2283447). The method in brief:
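Differentiated HepaRG cells in serum-free induction medium were exposed 48 h to 8 half-log concentrations up to 100 uM in 0.5% DMSO, in duplicate. FAS mRNA was measured by qRT-PCR normalised to ACTB, GAPDH and POLR2A; bidirectional fit versus DMSO.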

Read-out in assay [2]: Fatty acid synthase (Homo sapiens) (UniProt P49327)
In words: LTEA_HepaRG_FASN: Life Technologies and Expression Analysis (LTEA) Assay for Fatty Acid Synthase (FASN) using HepaRG (AID 2283448). A digest of the protocol: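 FASN transcript measured by TaqMan qRT-PCR, normalised to three housekeeping genes, after 48 h chemical exposure of HepaRG cells. Eight-point half-log series from 100 uM in 0.5% DMSO, duplicates; gain or loss fitted against vehicle.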

Read-out in assay [3]: Cyclin D2 (CCND2), CCND2 (gene 894)
In words: LTEA_HepaRG_CCND2: Life Technologies and Expression Analysis (LTEA) Assay for Cyclin D2 (CCND2) using HepaRG (AID 2283449).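 Note: CCND2 transcript measured by TaqMan qRT-PCR and normalised to three housekeeping genes.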 The method in brief:
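HepaRG, 48 h dosing, 8-pt half-log curve from 100 uM, 0.5% DMSO; duplicate wells. Readout: CCND2 transcript by microfluidic qRT-PCR, housekeeping-normalised; bidirectional fit vs DMSO baseline.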

Read-out in assay [4]: Cyclin Dependent Kinase Inhibitor 1A (CDKN1A), CDKN1A (gene 1026)
In words: LTEA_HepaRG_CDKN1A: Life Technologies and Expression Analysis (LTEA) Assay for Cyclin Dependent Kinase Inhibitor 1A (CDKN1A) using HepaRG (AID 2283450). The method in brief: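 Differentiated HepaRG cells in serum-free induction medium, exposed 48 h in duplicate to eight half-log concentrations up to 100 uM in 0.5% DMSO. mRNA measured by TaqMan qRT-PCR, normalized to ACTB, GAPDH, POLR2A; bidirectional fit versus DMSO.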

Read-out in assay [5]: Cyclin D1 (CCND1), CCND1 (gene 595)
In words: LTEA_HepaRG_CCND1: Life Technologies and Expression Analysis (LTEA) Assay for Cyclin D1 (CCND1) using HepaRG (AID 2283451).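 For AC50: TaqMan qRT-PCR transcript level normalised to ACTB GAPDH and POLR2A housekeeping genes.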 A digest of the protocol:
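Differentiated HepaRG cells exposed 48 h in serum-free induction medium to eight half-log concentrations from 100 uM top, 0.5% DMSO, duplicates. CCND1 mRNA measured by Fluidigm TaqMan qRT-PCR, normalised to ACTB, GAPDH, POLR2A; bidirectional fit.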

Read-out in assay [6]: flavin-containing dimethylaniline monooxygenases 3 (FMO3), FMO3 (gene 2328)
In words: LTEA_HepaRG_FMO3: Life Technologies and Expression Analysis (LTEA) Assay for flavin-containing dimethylaniline monooxygenases 3 (FMO3) using HepaRG (AID 2283453).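 For AC50: FMO3 transcript by TaqMan qRT-PCR normalized to ACTB GAPDH and POLR2A.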 The method in brief: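 FMO3 transcript quantified by TaqMan qRT-PCR against three housekeeping genes after 48 h chemical exposure of HepaRG cells. Eight-point half-log series, top 100 uM, 0.5% DMSO vehicle; phenobarbital 1mM induction control; up- or down-regulation fitted.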

Read-out in assay [7]: CFLAR gene, CFLAR (gene 8837)
In words: LTEA_HepaRG_CFLAR: Life Technologies and Expression Analysis (LTEA) Assay for CFLAR gene using HepaRG (AID 2283455). The method in brief: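 qRT-PCR read-out (Fluidigm/TaqMan) of CFLAR mRNA, normalized to three housekeeping genes, in differentiated human HepaRG cells after 48 h chemical exposure; 8-point half-log series from 100 uM in 0.5% DMSO; bidirectional curve fitting versus DMSO.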

Read-out in assay [8]: Forkhead box O1 (FOXO1), FOXO1 (gene 2308)
In words: LTEA_HepaRG_FOXO1: Life Technologies and Expression Analysis (LTEA) Assay for Forkhead box O1 (FOXO1) using HepaRG (AID 2283456). The method in brief: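 HepaRG, 48 h exposure, 8-pt half-log series from 100 uM in 0.5% DMSO, duplicates; Fluidigm qRT-PCR mRNA, housekeeping-normalised; bidirectional fit vs DMSO baseline.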

Read-out in assay [9]: Cytochrome P450 (CYP1A1), CYP1A1 (gene 1543)
In words: LTEA_HepaRG_CYP1A1: Life Technologies and Expression Analysis (LTEA) Assay for Cytochrome P450 (CYP1A1) using HepaRG (AID 2283454). A digest of the protocol:
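Differentiated human HepaRG cells, after 48 h plating, exposed in duplicate for 48 h in serum-free induction medium to 8 half-log concentrations up to 100 uM in 0.5% DMSO. CYP1A1 mRNA by qRT-PCR, normalized to ACTB/GAPDH/POLR2A; bidirectional fit versus DMSO.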

Read-out in assay [10]: catalase (CAT), CAT (gene 847)
In words: LTEA_HepaRG_CAT: Life Technologies and Expression Analysis (LTEA) Assay for catalase (CAT) using HepaRG (AID 2283452).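 For AC50: TaqMan qRT-PCR signal normalized to ACTB GAPDH and POLR2A housekeeping genes.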 The method in brief: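 HepaRG cells in serum-free induction medium, 0.5% DMSO vehicle, exposed 48 h in duplicate over 8 half-log concentrations from 100 uM. CAT mRNA measured by qRT-PCR, normalized to ACTB, GAPDH, POLR2A; bidirectional fit versus DMSO.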

Chain of Fatty acid synthase (Homo sapiens) (P49327 whole entry, looked up): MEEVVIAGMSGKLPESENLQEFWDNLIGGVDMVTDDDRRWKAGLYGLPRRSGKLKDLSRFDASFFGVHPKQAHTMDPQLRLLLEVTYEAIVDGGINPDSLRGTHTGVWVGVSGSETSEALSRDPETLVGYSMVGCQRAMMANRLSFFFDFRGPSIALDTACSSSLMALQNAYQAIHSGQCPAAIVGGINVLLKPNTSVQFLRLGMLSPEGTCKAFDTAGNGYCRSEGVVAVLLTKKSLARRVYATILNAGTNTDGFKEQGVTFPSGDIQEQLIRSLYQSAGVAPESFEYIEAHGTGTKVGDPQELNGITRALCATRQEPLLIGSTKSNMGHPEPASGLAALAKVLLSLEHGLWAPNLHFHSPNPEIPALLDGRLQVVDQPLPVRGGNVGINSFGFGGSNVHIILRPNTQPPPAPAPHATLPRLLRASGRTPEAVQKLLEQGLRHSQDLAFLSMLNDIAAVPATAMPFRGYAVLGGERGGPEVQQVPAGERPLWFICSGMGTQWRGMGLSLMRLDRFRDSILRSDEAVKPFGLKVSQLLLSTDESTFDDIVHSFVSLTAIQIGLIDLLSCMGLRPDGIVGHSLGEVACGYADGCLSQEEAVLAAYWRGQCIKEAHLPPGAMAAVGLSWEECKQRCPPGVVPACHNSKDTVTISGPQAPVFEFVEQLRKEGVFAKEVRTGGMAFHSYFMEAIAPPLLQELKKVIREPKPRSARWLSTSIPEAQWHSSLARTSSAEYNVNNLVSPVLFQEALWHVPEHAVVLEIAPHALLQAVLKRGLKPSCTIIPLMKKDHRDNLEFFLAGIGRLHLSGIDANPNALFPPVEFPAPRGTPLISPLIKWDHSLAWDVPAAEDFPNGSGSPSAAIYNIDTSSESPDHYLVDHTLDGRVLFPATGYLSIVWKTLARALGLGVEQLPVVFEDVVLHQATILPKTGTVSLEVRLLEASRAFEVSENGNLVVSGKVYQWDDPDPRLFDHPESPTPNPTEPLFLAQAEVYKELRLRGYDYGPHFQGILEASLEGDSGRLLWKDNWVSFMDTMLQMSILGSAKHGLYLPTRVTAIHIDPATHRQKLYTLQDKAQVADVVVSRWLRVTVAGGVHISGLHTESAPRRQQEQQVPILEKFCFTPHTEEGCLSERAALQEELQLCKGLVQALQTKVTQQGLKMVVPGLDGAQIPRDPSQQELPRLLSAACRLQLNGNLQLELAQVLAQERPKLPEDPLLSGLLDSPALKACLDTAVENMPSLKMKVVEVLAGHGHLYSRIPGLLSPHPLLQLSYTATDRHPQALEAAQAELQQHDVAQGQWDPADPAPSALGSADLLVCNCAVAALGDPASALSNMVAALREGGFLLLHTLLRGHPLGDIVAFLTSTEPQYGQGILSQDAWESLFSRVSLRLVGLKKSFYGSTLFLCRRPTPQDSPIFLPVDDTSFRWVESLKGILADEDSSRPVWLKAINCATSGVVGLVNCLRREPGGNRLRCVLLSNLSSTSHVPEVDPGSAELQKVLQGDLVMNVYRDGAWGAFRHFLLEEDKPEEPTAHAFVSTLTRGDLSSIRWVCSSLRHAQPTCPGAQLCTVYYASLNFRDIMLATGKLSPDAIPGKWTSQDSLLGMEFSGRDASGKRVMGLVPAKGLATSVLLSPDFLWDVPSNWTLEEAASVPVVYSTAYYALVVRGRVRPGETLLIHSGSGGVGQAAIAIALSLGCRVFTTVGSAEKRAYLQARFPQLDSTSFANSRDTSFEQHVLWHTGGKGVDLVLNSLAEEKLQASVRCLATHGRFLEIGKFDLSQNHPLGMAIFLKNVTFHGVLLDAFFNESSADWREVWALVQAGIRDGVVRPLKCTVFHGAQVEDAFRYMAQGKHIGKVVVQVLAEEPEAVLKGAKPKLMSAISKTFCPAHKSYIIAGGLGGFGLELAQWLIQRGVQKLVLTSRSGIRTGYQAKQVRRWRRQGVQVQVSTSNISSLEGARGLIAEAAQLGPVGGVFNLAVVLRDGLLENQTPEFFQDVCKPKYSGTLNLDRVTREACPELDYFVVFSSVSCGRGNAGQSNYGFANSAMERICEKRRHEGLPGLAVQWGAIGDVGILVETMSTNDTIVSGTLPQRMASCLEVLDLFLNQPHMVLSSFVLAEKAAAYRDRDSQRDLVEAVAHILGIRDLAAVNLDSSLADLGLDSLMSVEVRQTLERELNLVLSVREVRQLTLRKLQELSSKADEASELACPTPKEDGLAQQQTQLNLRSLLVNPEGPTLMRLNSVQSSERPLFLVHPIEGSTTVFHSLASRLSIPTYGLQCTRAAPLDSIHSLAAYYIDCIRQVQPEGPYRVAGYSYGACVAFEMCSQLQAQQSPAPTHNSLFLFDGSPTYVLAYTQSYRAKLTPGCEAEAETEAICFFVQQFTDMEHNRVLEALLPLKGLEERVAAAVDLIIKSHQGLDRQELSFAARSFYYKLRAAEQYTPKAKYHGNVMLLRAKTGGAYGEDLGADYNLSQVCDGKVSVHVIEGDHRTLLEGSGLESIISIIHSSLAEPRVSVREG

As for `Cc1occc(=O)c1O`, the compound was classed as inactive in assay [1], in assay [2], in assay [3], in [4], in assay [5] and in [6]. For the same compound, the call in assay [7] and in assay [8] was inactive.

Consider `CCCCCCCCCCCCCCCCO`, for which the compound was called inactive in assay [1], in assay [2], in assay [3], in assay [4], in assay [5] and in assay [6]. Besides, the outcome in assay [7] and in assay [8] was inactive.

Take `CC(N)=O`: the result in assay [1], in assay [2], in assay [4], in assay [5], in assay [6] and in assay [9] was inactive. The compound was classed as inactive in assay [7] and in assay [8].

Broadly, the AC50 is the concentration giving half of the maximal activity seen. Turning to `CCCCCCCC(=O)OC`, the result in [1], in assay [2], in [4], in [5], in [10] and in assay [9] was inactive. For the same compound, the call in [7] and in [8] was inactive. Also, the AC50 in assay [6] was 12.1 µM (active).

`COC(=O)[C@H]1[C@H]2C[C@@H]3c4[nH]c5cc(OC)ccc5c4CCN3C[C@H]2C[C@@H](OC(=O)c2cc(OC)c(OC)c(OC)c2)[C@@H]1OC`: the compound was classed as inactive in assay [1], in assay [4], in [5], in assay [7] and in [8]. Further, the AC50 was 28.1 µM (active) in [2], 14.9 µM (active) in [3] and 30.5 µM (active) in assay [6].

`CC(C)COC(=O)CCCCC(=O)OCC(C)C`: the compound was called inactive in assay [1], in assay [2], in [3], in assay [4], in assay [5] and in assay [6]. For the same compound, the outcome in [7] and in assay [8] was inactive.

For the compound `Cc1ccc(-c2cc(C(F)(F)F)nn2-c2ccc(S(N)(=O)=O)cc2)cc1`, the concentration at half-maximal activity (AC50) in assay [1] was 84.5 µM (active); in assay [2], 76.7 µM (active); in assay [6] it was 76.8 µM (active); in [7], 78.3 µM (active); in assay [8], 77.2 µM (active). Moreover, the result in assay [4] and in assay [5] was inactive.

Turning to `Cn1cnc2c1c(=O)[nH]c(=O)n2C`, the compound was called inactive in [1], in [2], in assay [4], in [5], in [6] and in assay [7]. For the same compound, the compound was classed as inactive in assay [8].

In the case of `CSc1ccc(Oc2ccc(S(N)(=O)=O)cc2CN(C)C)cc1C`, the result in assay [1], in assay [3], in assay [4], in [5], in [7] and in assay [8] was inactive. Besides, the AC50 is 83.1 µM (active) in assay [2] and 77.7 µM (active) in [6].

`COC(=O)CCC(=O)OC`: the result in assay [1], in assay [2], in [4], in assay [5], in [6] and in [7] was inactive. Besides, in [8], the result was inactive. In addition, the AC50 in assay [9] is 50 µM (active).

On to `Nc1nc(=S)c2[nH]cnc2[nH]1`, for which the AC50 is 3.1 µM (active) in [1], 9.16 µM (active) in assay [2], 6.05 µM (active) in [4] and 6.74 µM (active) in [6]. Moreover, the compound was classed as inactive in assay [5], in [7] and in [8].

As to `NCCOCCOCCN`, the compound was classed as inactive in [1], in assay [2], in [4], in assay [5], in assay [6] and in assay [7]. For the same compound, in assay [8], the compound was called inactive.

For `CN(C)CCCN1c2ccccc2Sc2ccc(Cl)cc21`, the result in [1] and in assay [3] was inactive. Further, the AC50 in [2] was 12.5 µM (active); in assay [4], 50 µM (active); in [5], 50 µM (active); in assay [10], 50 µM (active); in assay [9] it was 27.1 µM (active); in [7], 71.3 µM (active). In addition, the AC50 in [8] was 79.2 µM (active).

As for `CC(=O)OCC(COC(C)=O)OC(C)=O`, the compound was classed as inactive in assay [1], in assay [2], in [3], in assay [4], in assay [5] and in assay [6]. Further, the outcome in assay [7] and in [8] was inactive. Moreover, the AC50 in assay [9] was 12 µM (active).

Take `NC(=Nc1ccccc1)Nc1ccccc1`: the outcome in assay [1], in [2], in [3], in assay [4], in assay [5] and in assay [6] was inactive. For the same compound, the result in assay [7] and in assay [8] was inactive.
